Laboratory results: the supplement of paper PMC10127200
Where a name gives a salt, the structure may show the parent alone.

Experiments:
Assay in all cases: Euclidean distance of Cell Painting phenotypic profile (signed KS, 77 features) to DMSO centroid (dimensionless distance); higher = stronger phenotypic change vs DMSO (phenoactivity)
Details in all cases: 48 h; 5 or 10 uM (library dependent)
[1] = system: 786-O
Summary of the method: (§1)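 Harmony extracted 77 features from 20X confocal images (9 fields/well) of stained cells, scoring each as a signed Kolmogorov-Smirnov statistic against same-plate vehicle wells. The cells, five cancer lines and a healthy fibroblast line, had received library compounds for 48 h at 10 or 5 uM depending on library, with 0.1% DMSO final. Phenoactivity is the Euclidean distance from each plate-position-corrected, correlation-weighted, top-dose replicate-averaged profile to the median vehicle profile.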

[2] = system: A549
Summary of the method: as §1

[3] = system: DU145
Summary of the method: as §1

[4] = system: FB
Summary of the method: as §1

[5] = system: HEPG2
Summary of the method: as §1

[6] = system: OVCAR4
Summary of the method: as §1

| Structure (SMILES) | Euclidean distance [1] | Euclidean distance [2] | Euclidean distance [3] | Euclidean distance [4] | Euclidean distance [5] | Euclidean distance [6] |
| --- | --- | --- | --- | --- | --- | --- |
| Cc1ccccc1-n1c(Cn2ncc3c(N)ncnc32)nc2cccc(C)c2c1=O | 0.868 | 0.946 | 1.12 | 0.901 | 2.23 | 1.03 |
| Cc1sc2c(c1C)C(c1ccc(Cl)cc1)=N[C@@H](CC(=O)OC(C)(C)C)c1nnc(C)n1-2 | 3.44 | 2.14 | 2.03 | 3.52 | 1.96 | 1.96 |
| CCC1=C[C@H]2CN3CCc4c([nH]c5ccccc45)[C@](C(=O)OC)(C2)[C@H]13 [Catharanthine] | 1.45 | 1.4 | 0.692 | 1.02 | 0.581 | 1.41 |
| COC(=O)C[C@](O)(CCC(C)(C)O)C(=O)O[C@@H]1C(OC)=C[C@]23CCCN2CCc2cc4c(cc2[C@H]13)OCO4 [Harringtonine] | 3.42 | 3.22 | 4.37 | 3.78 | 3.46 | 3.73 |
| CCN1CCN(C(=O)Cc2ccc(Nc3ncc(F)c(Nc4ccc(C(=O)Nc5ccccc5Cl)cc4)n3)cc2)CC1 [Aurora A Inhibitor I] | 5.7 | 4.77 | 1.39 | 3.33 | 4.52 | 3.43 |
| Clc1ccc(C(OCCN2CCCCC2)c2ccccc2)cc1 (stereo not drawn) [Cloperastine hydrochloride] | 0.838 | 1.16 | 1.16 | 0.914 | 1.43 | 1.16 |
| CC(=O)OC12COC1CC(O)C1(C)C(=O)C(O)C3=C(C)C(O)CC(O)(C(OC(=O)c4ccccc4)C21)C3(C)C (stereo not drawn) [10-Deacetylbaccatin-III] | 1.79 | 1.11 | 0.834 | 1.7 | 1.38 | 1.4 |
| CC(=O)NC1CCSC1=O (stereo not drawn) [Citiolone] | 1.19 | 0.873 | 0.825 | 1.06 | 0.461 | 1.71 |
| Oc1ccc(Cl)cc1Cc1cc(Cl)ccc1O [Dichlorophene] | 0.835 | 1.05 | 1.3 | 1.16 | 0.516 | 1.18 |
| CCCN1CCO[C@@H]2c3cc(O)ccc3OC[C@H]21 | 0.455 | 0.629 | 0.762 | 0.945 | 0.824 | 0.818 |
| Cc1cccc(C)c1NC1=NCCCS1 [Xylazine] | 1.17 | 0.386 | 1.01 | 0.632 | 0.887 | 0.579 |
| COc1ccc(CN2CCNCC2)c(OC)c1OC [Trimetazidine dihydrochloride] | 0.784 | 0.96 | 0.805 | 0.719 | 0.412 | 1.08 |
| C[CH2][Hg][S]c1ccccc1C(=O)[O-].[Na+] [Thimerosal] | 5.05 | 2.89 | 6.79 | 6.21 | 1.5 | 2.69 |
| CC(Cc1ccc(O)cc1)NCC(O)c1cc(O)cc(O)c1 (stereo not drawn) [Fenoterol hydrobromide] | 0.772 | 0.319 | 0.524 | 0.734 | 0.461 | 0.781 |
| CC(C)(C)c1cc(C=C(C#N)C#N)cc(C(C)(C)C)c1O [Tyrphostin 9] | 3 | 2.48 | 1.41 | 1.32 | 0.766 | 1.95 |
| CCC12C=CCN3CC[C@@]4(c5ccc(OC)cc5N(C)[C@H]4[C@@](O)(C(=O)OC)[C@@H]1OC(C)=O)[C@@H]32 (stereo partly drawn) [Vindoline] | 1.01 | 0.491 | 0.771 | 0.943 | 0.607 | 0.946 |
| COC[C@H]1OC(=O)c2coc3c2[C@@]1(C)C1=C(C3=O)[C@@H]2CCC(=O)[C@@]2(C)C[C@H]1OC(C)=O [Wortmannin] | 1.37 | 1.06 | 1.2 | 2.24 | 0.655 | 1.14 |
| NC(=O)CN1CC(O)CC1=O (stereo not drawn) [Oxiracetam] | 1.07 | 0.677 | 0.989 | 1.39 | 0.778 | 0.764 |
| C=CCN1CC[C@]23c4c5ccc(O)c4O[C@H]2C(=O)CC[C@@]3(O)[C@H]1C5 [Naloxone HCl] | 1.04 | 0.456 | 0.671 | 0.576 | 0.59 | 0.689 |
| CC[C@H]1CN2CC[C@H]1C[C@@H]2[C@@H](O)c1ccnc2ccc(OC)cc12 [Hydroquinidine] | 0.75 | 0.791 | 0.64 | 1.18 | 0.881 | 1.23 |
| Cc1cc(O)ccc1Cl [Chlorocresol] | 0.894 | 0.612 | 0.527 | 0.762 | 0.668 | 1.1 |
| Cc1cc(C(C#N)c2ccc(Cl)cc2)c(Cl)cc1NC(=O)c1cc(I)cc(I)c1O (stereo not drawn) [Closantel] | 1.21 | 0.707 | 0.758 | 0.654 | 0.749 | 0.648 |
| C[C@@H]1CC[C@H]2[C@@H](C)C(=O)O[C@@H]3O[C@@]4(C)CC[C@@H]1[C@]32OO4 [Artemisinin] | 1.18 | 1.01 | 1.43 | 0.903 | 1.24 | 1.25 |
| C[N+]1(C)[C@@H]2C[C@@H](OC(=O)[C@H](CO)c3ccccc3)C[C@H]1[C@@H]1O[C@@H]12 [Methscopolamine] | 0.909 | 0.693 | 0.721 | 0.773 | 0.666 | 1.04 |

| Structure (SMILES) | Euclidean distance [1] | Euclidean distance [2] | Euclidean distance [3] | Euclidean distance [4] | Euclidean distance [5] | Euclidean distance [6] |
| --- | --- | --- | --- | --- | --- | --- |
| C#C[C@]1(O)C=C[C@H]2[C@@H]3CCC4=CC(=O)CC[C@@H]4[C@H]3CC[C@@]21CC [Gestodene] | 1.29 | 0.869 | 2.08 | 1.08 | 2.49 | 1.33 |
| CNCC(=O)c1ccc(O)c(O)c1 [Adrenalone HCl] | 1.06 | 0.418 | 1.18 | 1.16 | 0.892 | 0.981 |
| C#C[C@]1(O)CC[C@H]2[C@@H]3CCC4=CC(=O)CC[C@]4(C)[C@H]3CC[C@@]21C [Ethisterone] | 1.07 | 0.836 | 1.58 | 0.721 | 0.747 | 1.06 |
| N.N.[Cl][Pt][Cl] [Cisplatin] | 1.62 | 1.39 | 0.914 | 0.888 | 1.55 | 0.788 |
| COC(=O)[C@@H](N)CCCNC(=N)N[N+](=O)[O-] | 0.931 | 1.3 | 0.775 | 1.29 | 0.551 | 0.995 |
| N#Cc1nn(-c2c(Cl)cc(C(F)(F)F)cc2Cl)c(N)c1[S+]([O-])C(F)(F)F (stereo not drawn) [Fipronil] | 0.855 | 1.11 | 0.897 | 1.05 | 0.591 | 0.894 |
| C[C@@H]1O[C@@H](O[C@H]2C[C@@H](O)[C@]3(CO)[C@H]4[C@H](O)C[C@]5(C)[C@@H](C6=CC(=O)OC6)CC[C@]5(O)[C@@H]4CC[C@]3(O)C2)[C@H](O)[C@H](O)[C@H]1O [Ouabain] | 6.72 | 6.03 | 6.56 | 4.56 | 3.34 | 7.06 |
| CNC(=O)Oc1cccc2ccccc12 [Carbaryl] | 1.83 | 1.3 | 0.843 | 0.842 | 0.501 | 1.03 |
| NCCCNCCSP(=O)(O)O [Amifostine] | 2.98 | 1.18 | 1.66 | 1.8 | 1.22 | 1.31 |
| C[C@H]1CC(=O)C[C@@H]2CC[C@H]3[C@@H]4CC[C@H](O)[C@@]4(C)CC[C@@H]3[C@]21C [Mesterolone] | 1.38 | 1.27 | 1.33 | 1.08 | 0.446 | 0.883 |
| O=c1[nH]c2ccccc2n1C1CCN(CCCC(c2ccc(F)cc2)c2ccc(F)cc2)CC1 [Pimozide] | 1.83 | 3.09 | 1.3 | 1.12 | 0.874 | 0.955 |
| CC[C@@]1(O)C[C@H](O[C@H]2C[C@H](N(C)C)[C@H](O)[C@H](C)O2)c2c(cc3c(c2O)C(=O)c2c(O)cccc2C3=O)[C@H]1C(=O)OC [Aclacinomycin] | 2.61 | 3.27 | 3.54 | 3.61 | 3.76 | 3.12 |
| CN(C)C(=O)Oc1ccc[n+](C)c1 [Pyridostigmine Bromide] | 0.816 | 0.961 | 0.672 | 0.846 | 0.726 | 0.777 |
| N[C@@H]1C[C@H]1c1ccccc1 [Tranylcypromine (2-PCPA) HCl] | 1.2 | 1.52 | 1.36 | 2.02 | 1.47 | 1.76 |
| CC(C)(C)NCC(O)c1ccccc1Cl (stereo not drawn) [Tulobuterol hydrochloride] | 0.975 | 0.768 | 0.82 | 0.711 | 0.75 | 1.75 |
| COc1ccc2c(c1)[C@]13CCCC[C@@H]1[C@H](C2)N(C)CC3 [Dextromethorphan hydrobromide hydrate] | 1.3 | 1.32 | 0.854 | 1.76 | 1.11 | 1.39 |
| C[N+]12CCC(CC1)C(OC(=O)C(O)(c1ccccc1)c1ccccc1)C2 (stereo not drawn) [Clidinium Bromide] | 0.785 | 0.788 | 0.87 | 0.845 | 0.445 | 0.671 |
| COc1ccc(C=O)cc1 [p-Anisaldehyde] | 1.24 | 0.754 | 0.627 | 0.751 | 0.785 | 1.16 |
| C[C@@]12N[C@@H](Cc3ccccc31)c1ccccc12 [(-)-MK 801 Maleate] | 1 | 1.63 | 1.84 | 3.8 | 1.69 | 4.43 |
| CN1c2ccccc2C(NCCCCCCC(=O)O)c2ccc(Cl)cc2S1(=O)=O (stereo not drawn) [Tianeptine sodium] | 1.2 | 0.593 | 0.767 | 1.05 | 0.471 | 1.36 |
| O=C1CCC[C@@H]2[C@H]3CCCN4CCC[C@@H](CN12)[C@@H]34 [(+)-Matrine] | 1 | 0.876 | 0.902 | 1.03 | 0.874 | 0.759 |
| O=P(O)(NCCCl)NCCCl [Palifosfamide] | 1.23 | 0.923 | 1.53 | 1.11 | 0.698 | 1.21 |
| COc1ccc2c(c1)[nH]c1c(C)nccc12 [Harmine hydrochloride] | 1.41 | 1.17 | 1.13 | 1.58 | 1.06 | 1.25 |
| O=c1ccc2cc(O[C@@H]3O[C@H](CO)[C@@H](O)[C@H](O)[C@H]3O)c(O)cc2o1 [Esculin] | 0.808 | 0.729 | 0.922 | 0.993 | 0.624 | 1.29 |
